Values joined by “and” are separate entries in the source; they are usually repeats but may differ in a detail not shown here. Equal values may be shown once. Results filed as inconclusive are left out. Entries that show only a call come without a potency. Some compounds were tested as several samples or in several runs, with calls that do not always agree. Active and inactive are the calls of the source. The call rests on the fitted dose curve; in most records, active means well fitted curve in the direction sought with a large enough effect in the repeat runs; inconclusive means weak or mixed curves; inactive means no such curve, though single readings can be large; an effect the other way counts as inactive or inconclusive.
Experiments:
[1] = biological target: Cytochrome P450 2C19 (Homo sapiens) (UniProt P33261); assay: Cytochrome P450 Family 2 Subfamily C Member 19 (CYP2C19) small molecule antagonists: luciferase reporter qHTS assay (AID 1671197); conditions: P450-Glo CYP2C19 enzyme, luciferin luminescence, 1 h; series mostly up to 115 µM; further: nearly all actives have a fitted effect of over 65% in size
Cytochrome P450 2C19 (Homo sapiens), sequence (P33261 whole entry, looked up): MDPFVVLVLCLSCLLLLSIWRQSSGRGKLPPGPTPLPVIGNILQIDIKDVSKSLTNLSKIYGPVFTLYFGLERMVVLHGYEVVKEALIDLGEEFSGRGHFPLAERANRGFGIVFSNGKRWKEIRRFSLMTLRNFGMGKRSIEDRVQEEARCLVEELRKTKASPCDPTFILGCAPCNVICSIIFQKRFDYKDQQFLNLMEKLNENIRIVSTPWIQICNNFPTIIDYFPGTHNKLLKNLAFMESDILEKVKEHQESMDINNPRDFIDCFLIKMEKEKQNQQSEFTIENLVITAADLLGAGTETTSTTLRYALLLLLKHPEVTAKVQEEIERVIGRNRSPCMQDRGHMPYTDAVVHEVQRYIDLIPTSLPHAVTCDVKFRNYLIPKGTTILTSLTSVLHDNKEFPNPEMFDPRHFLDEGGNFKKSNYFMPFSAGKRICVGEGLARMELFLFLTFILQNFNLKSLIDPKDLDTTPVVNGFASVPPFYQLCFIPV
Outline: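 Relative luminescence units recorded 20 min after the detection reagent stopped a 1 h, 37C CYP2C19 reaction on proluciferin substrate, which was started by NADPH regeneration following 10 min room-temperature compound preincubation; ketoconazole positive control.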

[2] = biological target: Cytochrome P450 2C9 (Homo sapiens) (UniProt P11712); assay: Cytochrome P450 Family 2 Subfamily C Member 9 (CYP2C9) small molecule antagonists: luciferase reporter qHTS assay (AID 1671198); conditions: P450-Glo CYP2C9 enzyme assay, luciferin luminescence; series mostly up to 115 µM; further: nearly all actives have a fitted effect of over 50% in size
Cytochrome P450 2C9 (Homo sapiens), sequence (P11712 whole entry, looked up): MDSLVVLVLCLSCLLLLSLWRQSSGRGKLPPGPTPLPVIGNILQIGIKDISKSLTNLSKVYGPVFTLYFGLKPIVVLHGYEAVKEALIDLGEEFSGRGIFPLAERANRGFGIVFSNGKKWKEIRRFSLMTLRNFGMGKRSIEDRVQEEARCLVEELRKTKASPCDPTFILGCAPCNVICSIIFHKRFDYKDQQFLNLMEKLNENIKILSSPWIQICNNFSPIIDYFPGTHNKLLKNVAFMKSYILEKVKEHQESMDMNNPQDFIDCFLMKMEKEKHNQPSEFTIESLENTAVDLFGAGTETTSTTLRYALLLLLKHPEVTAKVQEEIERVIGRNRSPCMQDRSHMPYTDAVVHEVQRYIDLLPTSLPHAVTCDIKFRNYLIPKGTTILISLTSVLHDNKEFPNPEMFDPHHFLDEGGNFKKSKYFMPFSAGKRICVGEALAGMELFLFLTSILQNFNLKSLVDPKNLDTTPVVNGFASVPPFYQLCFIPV
Outline: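 Enzyme-substrate mix preincubated with compound 10 min at room temperature; reaction started with NADPH regeneration solution, 1 h 37C. Luminescent luciferin product read after 20 min detection reagent.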

[3] = biological target: Cytochrome P450 1A2 (Homo sapiens) (UniProt P05177); assay: Cytochrome P450 Family 1 Subfamily A Member 2 (CYP1A2) small molecule antagonists: luciferase reporter qHTS assay (AID 1671199); conditions: P450-Glo CYP1A2 enzyme, luciferin luminescence, 1 h; series mostly up to 115 µM; further: nearly all actives have a fitted effect of over 50% in size
Cytochrome P450 1A2 (Homo sapiens), sequence (P05177 whole entry, looked up): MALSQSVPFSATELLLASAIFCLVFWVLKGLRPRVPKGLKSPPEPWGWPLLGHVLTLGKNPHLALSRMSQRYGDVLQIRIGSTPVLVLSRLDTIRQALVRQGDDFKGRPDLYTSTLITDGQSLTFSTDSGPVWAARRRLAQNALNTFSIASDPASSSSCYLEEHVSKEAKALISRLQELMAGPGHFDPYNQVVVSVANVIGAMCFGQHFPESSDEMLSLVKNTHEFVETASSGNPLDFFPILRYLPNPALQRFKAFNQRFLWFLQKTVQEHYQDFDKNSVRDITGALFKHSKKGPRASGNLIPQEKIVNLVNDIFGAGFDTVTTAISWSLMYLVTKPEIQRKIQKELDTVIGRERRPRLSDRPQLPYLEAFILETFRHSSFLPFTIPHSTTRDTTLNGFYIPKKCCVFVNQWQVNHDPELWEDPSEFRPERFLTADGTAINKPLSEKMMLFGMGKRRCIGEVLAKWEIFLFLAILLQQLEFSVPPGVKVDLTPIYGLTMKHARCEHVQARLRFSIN
Outline: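 Human CYP1A2 activity measured with a P450-Glo proluciferin substrate; compounds in DMSO preincubated 10 min at room temperature with enzyme-substrate mix, then NADPH regeneration system added for 1 h. Luciferin detection reagent, 20 min, luminescence read.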

[4] = biological target: Voltage-gated inwardly rectifying potassium channel KCNH2 (Homo sapiens) (UniProt Q12809); assay: Human Ether-a-go-go-Related Gene (hERG) channel small molecule antagonists: fluorescence cell-based qHTS assay (AID 1671200); conditions: hERG-U2OS cells, FluxOR thallium flux fluorescence; series mostly up to 76.8 µM; further: nearly all actives have a fitted effect of over 50% in size;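 on activity change, negative = inhibition: hERG-expressing U2OS cells given a thallium stimulus after FluxOR II dye loading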
Voltage-gated inwardly rectifying potassium channel KCNH2 (Homo sapiens), sequence (Q12809 whole entry, looked up): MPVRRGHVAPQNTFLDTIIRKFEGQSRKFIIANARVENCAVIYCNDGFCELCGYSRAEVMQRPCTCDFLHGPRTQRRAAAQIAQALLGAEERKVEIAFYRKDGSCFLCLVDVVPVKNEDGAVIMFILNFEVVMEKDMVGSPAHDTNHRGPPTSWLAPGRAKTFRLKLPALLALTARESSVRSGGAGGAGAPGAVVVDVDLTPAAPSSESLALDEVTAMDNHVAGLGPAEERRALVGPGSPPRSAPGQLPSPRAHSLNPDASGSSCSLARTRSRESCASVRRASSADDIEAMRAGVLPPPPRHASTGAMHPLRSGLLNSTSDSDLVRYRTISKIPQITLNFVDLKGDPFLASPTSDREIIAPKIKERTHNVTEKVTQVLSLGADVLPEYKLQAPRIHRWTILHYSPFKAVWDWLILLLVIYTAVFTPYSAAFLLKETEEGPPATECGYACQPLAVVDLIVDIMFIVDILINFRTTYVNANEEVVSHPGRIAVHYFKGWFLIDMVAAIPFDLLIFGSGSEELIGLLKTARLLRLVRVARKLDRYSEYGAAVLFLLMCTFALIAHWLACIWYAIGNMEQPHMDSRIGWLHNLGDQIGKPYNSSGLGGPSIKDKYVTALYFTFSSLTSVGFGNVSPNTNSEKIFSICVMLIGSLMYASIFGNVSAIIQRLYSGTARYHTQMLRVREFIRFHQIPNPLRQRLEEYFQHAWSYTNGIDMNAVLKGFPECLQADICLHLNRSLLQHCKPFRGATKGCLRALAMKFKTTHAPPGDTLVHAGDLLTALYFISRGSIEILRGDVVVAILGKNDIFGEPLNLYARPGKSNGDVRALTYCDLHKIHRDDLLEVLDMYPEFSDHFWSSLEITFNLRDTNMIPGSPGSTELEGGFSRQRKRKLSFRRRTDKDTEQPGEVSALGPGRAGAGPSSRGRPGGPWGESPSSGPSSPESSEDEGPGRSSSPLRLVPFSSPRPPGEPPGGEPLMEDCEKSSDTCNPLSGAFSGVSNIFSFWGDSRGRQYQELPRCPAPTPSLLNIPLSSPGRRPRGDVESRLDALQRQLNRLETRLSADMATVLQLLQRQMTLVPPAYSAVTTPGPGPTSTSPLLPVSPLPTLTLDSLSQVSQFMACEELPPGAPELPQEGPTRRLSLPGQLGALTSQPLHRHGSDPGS
Outline: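 Fluorescence at 540 nm emission (480 nm excitation) was recorded kinetically for 2 min at 1-second intervals once the thallium-containing stimulus reached cells previously loaded with FluxOR II dye.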

[5] = biological target: Cytochrome P450 3A4 (Homo sapiens) (UniProt P08684); assay: Cytochrome P450 Family 3 Subfamily A Member 4 (CYP3A4) small molecule antagonists: luciferase reporter qHTS assay (AID 1671201); conditions: P450-Glo CYP3A4 enzyme, luciferin luminescence, 1 h; series mostly up to 115 µM; further: nearly all actives have a fitted effect of over 50% in size
Cytochrome P450 3A4 (Homo sapiens), sequence (P08684 whole entry, looked up): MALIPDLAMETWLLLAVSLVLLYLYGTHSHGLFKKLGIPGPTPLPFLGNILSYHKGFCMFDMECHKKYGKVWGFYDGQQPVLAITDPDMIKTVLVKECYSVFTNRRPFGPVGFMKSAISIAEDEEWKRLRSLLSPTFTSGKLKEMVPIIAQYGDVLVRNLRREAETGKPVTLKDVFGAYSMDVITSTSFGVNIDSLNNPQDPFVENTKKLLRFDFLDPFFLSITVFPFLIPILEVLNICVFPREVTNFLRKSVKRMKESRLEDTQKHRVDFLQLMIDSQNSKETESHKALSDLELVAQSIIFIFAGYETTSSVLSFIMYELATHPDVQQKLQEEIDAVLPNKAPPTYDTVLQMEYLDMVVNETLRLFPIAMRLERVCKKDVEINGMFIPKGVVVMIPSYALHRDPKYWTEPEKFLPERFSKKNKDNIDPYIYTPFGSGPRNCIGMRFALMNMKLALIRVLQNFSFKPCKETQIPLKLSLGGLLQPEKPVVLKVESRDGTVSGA
Outline: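 qHTS, 1536-well. CYP3A4 + proluciferin substrate, cpd 10 min RT → NADPH regen 1 h RT → detection reagent 20 min → luminescence (RLU). Ketoconazole positive control.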
Potency means the concentration at half of the fitted maximal effect.

Structure (SMILES) | Potency [1] | Potency [2] | Potency [3] | Potency [4] | Potency [5] | activity change, negative = inhibition [1]
Cc1ccc(C)c(O)c1 | 30.9 µM (active) and inactive | inactive | 30.9 µM (active) and 41.1 µM (active) | inactive | inactive | 
CC/C=C\C/C=C\C/C=C\CCCCCCCC(=O)O | 31.4 µM (active) | 35.3 µM (active) and 39.9 µM (active) | inactive | inactive | inactive and 39.9 µM (active) | 
C1COCCN1 | inactive | inactive | inactive | inactive | inactive | 
O=[Se](O)O | 56.5 µM (active) | 7.11 µM (active) | inactive and 13.6 µM (active) | inactive | inactive | -23.6% [at 23.6 µM] (inactive)
C=CCOC(=O)C(=C)C | inactive | inactive | inactive | inactive | inactive | 
IC(I)I | 39.9 µM (active) and 89.4 µM (active) | 35.5 µM (active) and 63.3 µM (active) | 25.2 µM (active) | inactive |  | 
Cc1ccc2c(c1)C(=O)OC2=O | inactive | inactive | inactive | inactive | inactive | 
CC(=O)O[C@]1(C(C)=O)CC[C@H]2[C@@H]3C=C(C)C4=CC(=O)CC[C@]4(C)[C@H]3CC[C@@]21C | 7.1 µM (active) and 6.92 µM (active) | 7.96 µM (active) and 8.71 µM (active) | inactive | inactive | inactive | 
CCO[Si](CCCNC(N)=O)(OCC)OCC | inactive and 56.4 µM (active) | inactive | inactive | inactive | inactive | 
CC(=O)OC(C)C | inactive | inactive | inactive | inactive | inactive | 
OC[C@H]1O[C@@H]2O[C@H]3[C@H](O)[C@@H](O)[C@@H](O[C@H]4[C@H](O)[C@@H](O)[C@@H](O[C@H]5[C@H](O)[C@@H](O)[C@@H](O[C@H]6[C@H](O)[C@@H](O)[C@@H](O[C@H]7[C@H](O)[C@@H](O)[C@@H](O[C@H]1[C@H](O)[C@H]2O)O[C@@H]7CO)O[C@@H]6CO)O[C@@H]5CO)O[C@@H]4CO)O[C@@H]3CO | inactive | inactive and 3.76 µM (active) | inactive | inactive | inactive | 
CCc1cccc2c3c([nH]c12)C(CC)(CC(=O)O)OCC3 (stereo unspecified) | 39.8 µM (active) | 31.6 µM (active) and 34.7 µM (active) | inactive | inactive | inactive | 
Cc1ccc(/C(=C\CN2CCCC2)c2ccccn2)cc1 | inactive | inactive | inactive | 18.3 µM (active) and 10.7 µM (active) | inactive | 
C=C[C@H]1CN2CC[C@H]1C[C@H]2[C@H](O)c1ccnc2ccc(OC)cc12 | inactive |  |  |  |  | 
Cc1ccc(S(=O)(=O)O)cc1C | inactive | inactive | inactive | inactive | inactive | 
Cc1ccc(C(C)(C)C)cc1 | inactive | inactive | inactive | inactive | inactive | 
CCCCCC1C(=O)CCC1CC(=O)OC (stereo unspecified) | 993 nM (active) and 3.56 µM (active) | 24.9 µM (active) and 31.7 µM (active) | 28 µM (active) and 28.3 µM (active) | inactive | inactive | 
Oc1c(Cl)ccc(Cl)c1Cl | 79.5 µM (active) and inactive | 35.5 µM (active) and 35.6 µM (active) | 35.5 µM (active) and 35.6 µM (active) | inactive | inactive | 
CC[C@]12CCCN3CCc4c(n(c5ccccc45)[C@@](O)(C(=O)OC)C1)[C@@H]32 | 71 µM (active) and inactive | inactive | inactive | 692 nM (active) and 1.69 µM (active) |  | 
Nc1ccc(N)c(Cl)c1 | 3.17 µM (active) and 5.03 µM (active) | 8.92 µM (active) and 8.94 µM (active) | 39.8 µM (active) and 35.6 µM (active) | inactive | 2.51 µM (active) and 5.64 µM (active) | 
O=C(O)c1ccc(O)cc1 | inactive | inactive | inactive | inactive | inactive | 
Clc1ccc(Sc2cc(Cl)c(Cl)cc2Cl)cc1 | 6.92 µM (active) and 3.17 µM (active) | inactive | 11 µM (active) and 3.99 µM (active) |  | inactive | 
Nc1cc([N+](=O)[O-])ccc1C(=O)O | inactive | inactive | inactive | inactive | inactive | 
O=Cc1ccccc1C=O | inactive | 35.6 µM (active) and inactive | 63.3 µM (active) and inactive |  | inactive | 
c1ccc2c(c1)ccc1ncccc12 | 35.3 µM (active) and 79.6 µM (active) | inactive | 4.45 µM (active) and 7.1 µM (active) |  | 62.8 µM (active) | 
O=C1CCc2ccccc2O1 | 31.9 µM (active) and inactive | inactive | inactive |  | inactive | 
Cc1ccc([N+](=O)[O-])c(C)c1 | 8.94 µM (active) and inactive | inactive | inactive |  | inactive | 
CCCCCCCCCCCCO | 31.3 µM (active) | inactive and 22.2 µM (active) | inactive and 27.9 µM (active) |  | inactive | 

Structure (SMILES) | Potency [1] | Potency [2] | Potency [3] | Potency [4] | Potency [5] | activity change, negative = inhibition [1]
COCCOCCOCCO | inactive | inactive | inactive | inactive | inactive | 
Nc1ccc2c(c1)C(=O)c1ccccc1C2=O | 8.78 µM (active) and 35.6 µM (active) | 19.6 µM (active) and 22.4 µM (active) | 220 nM (active) and 252 nM (active) | inactive | 1.24 µM (active) and 1.78 µM (active) | 
COC(=O)CC(=O)OC | 41.6 µM (active) and inactive | inactive | inactive |  | inactive and 63.3 µM (active) | 
OC[C@@H](O)[C@@H](O[C@@H]1O[C@H](CO)[C@H](O)[C@H](O)[C@H]1O)[C@H](O)[C@@H](O)CO | inactive | inactive | 35.1 µM (active) and inactive |  | inactive | 
CCCN1C=CN(C)C1 | inactive | inactive | inactive |  | inactive | 
c1ccc2c(c1)ccc1cc3c(ccc4ccccc43)cc12 | inactive | inactive | 24.9 µM (active) | inactive | inactive | 
Cc1ccc(N)c([N+](=O)[O-])c1 | 39.4 µM (active) | inactive | 15.7 µM (active) and 14.2 µM (active) |  | inactive | 
C=CC(=O)OCCCC | inactive | inactive | inactive |  | inactive | 
C=C1C[C@H]2[C@@H]3C=C(C)C4=CC(=O)CC[C@]4(C)[C@H]3CC[C@]2(C)[C@@]1(OC(C)=O)C(C)=O | 28.9 µM (active) and 9.77 µM (active) | 22.9 µM (active) and 17.4 µM (active) | inactive |  | inactive | 
CCCOCCO | inactive | inactive | inactive | inactive | inactive | 
c1ccc2c(c1)[nH]c1ccccc12 | 7.83 µM (active) and 7.96 µM (active) | inactive | 2.21 µM (active) and 2.24 µM (active) | inactive | inactive | 
CC1(C)O[C@@H]2C[C@H]3[C@@H]4C[C@H](F)C5=CC(=O)C=C[C@]5(C)[C@@]4(F)[C@@H](O)C[C@]3(C)[C@]2(C(=O)CO)O1 | inactive | 39.9 µM (active) | inactive |  | 20 µM (active) and 3.89 µM (active) | 
C=CN1CCCC1=O | inactive | inactive | inactive |  | inactive | 
CCCCCCC(C)O (stereo unspecified) | inactive | inactive | inactive |  | inactive | 
Cc1ccc(C(C)(C)C)c(O)c1 | 30.7 µM (active) and 39.9 µM (active) | 34.4 µM (active) and 71 µM (active) | 71 µM (active) | inactive | inactive | 
NCCOCCO | inactive | inactive | inactive | inactive | inactive | 
C/C=C/C(=O)N(CC)c1ccccc1C | 44.8 µM (active) and 17.4 µM (active) | 39.9 µM (active) | 31.7 µM (active) and inactive | inactive | inactive | 
CCCCCC=O | inactive | inactive | inactive | inactive | inactive | 
CCCCCCCCCCC(CO)CCCCCCCC (stereo unspecified) | inactive | inactive | inactive |  | inactive | 
CN(C)C | inactive | inactive | inactive |  | inactive | 
CC(=O)Oc1c(C)c(C)c2c(c1C)CC[C@@](C)(CCC[C@H](C)CCC[C@H](C)CCCC(C)C)O2 | inactive | inactive | inactive |  | inactive | 
Oc1ccc(C(c2ccc(O)cc2)C(Cl)(Cl)Cl)cc1 | 17.8 µM (active) and 20 µM (active) | 22.4 µM (active) and 12.6 µM (active) | inactive | inactive | 17.8 µM (active) and 20 µM (active) | 
CC(=O)Nc1ccc2c(c1)Cc1cc(NC(C)=O)ccc1-2 | inactive | inactive | inactive | inactive | inactive | 
CCOC(=O)C(C)Oc1ccc(Oc2cnc3cc(Cl)ccc3n2)cc1 (stereo unspecified) | 33.3 µM (active) | 23.6 µM (active) | 52.8 µM (active) |  | inactive | 
C=CCNCC=C | 39.8 µM (active) | inactive | inactive and 39.9 µM (active) | inactive | inactive | 
O=C(O)CCCC(=O)O | 22 µM (active) and inactive | 39.2 µM (active) and inactive | 34.9 µM (active) and inactive | inactive | inactive | 
O=C(O)c1cc(=O)[nH]c(=O)[nH]1 | 40 µM (active) and inactive | inactive | 40 µM (active) and inactive | inactive | inactive | 

Source: PubChem BioAssay (Tox21)
